Assay results reported in the supplement of paper PMC8728848.
The full list was thinned out, with the strongest signals kept by preference.

Tests used:
Assay in all cases: glycan array binding signal (z-score within array); higher = stronger binding
Conditions in all cases: glycan notation: IUPAC condensed, linker removed
[1] = molecular target: Gal(b1-4)GlcNAc(b1-3)Gal(b1-4)GlcNAc(b1-3)Gal(b1-4)GlcNAc(b1-2)Man(a1-3)[Gal(b1-4)GlcNAc(b1-3)Gal(b1-4)GlcNAc(b1-3)Gal(b1-4)GlcNAc(b1-2)Man(a1-6)]Man(b1-4)GlcNAc(b1-4)GlcNAc
Summary of the method: (§1)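 The Consortium for Functional Glycomics database supplied 3228 glycan arrays, of which those lacking an available protein sequence were dropped. The binding signal, a within-array Z-score, was averaged across arrays of the same protein sequence and across linkers. Negative scores can be read as non-binding.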

[2] = molecular target: Gal(b1-4)GlcNAc(b1-3)Gal(b1-4)GlcNAc(b1-3)Gal(b1-4)GlcNAc(b1-3)Gal(b1-4)GlcNAc(b1-2)Man(a1-3)[Gal(b1-4)GlcNAc(b1-3)Gal(b1-4)GlcNAc(b1-3)Gal(b1-4)GlcNAc(b1-3)Gal(b1-4)GlcNAc(b1-2)Man(a1-6)]Man(b1-4)GlcNAc(b1-4)GlcNAc
Summary of the method: as §1

[3] = molecular target: Gal(b1-4)GlcNAc(b1-3)Gal(b1-4)GlcNAc(b1-3)Gal(b1-4)GlcNAc(b1-3)Gal(b1-4)GlcNAc(b1-3)Gal(b1-4)GlcNAc(b1-2)Man(a1-3)[Gal(b1-4)GlcNAc(b1-3)Gal(b1-4)GlcNAc(b1-3)Gal(b1-4)GlcNAc(b1-3)Gal(b1-4)GlcNAc(b1-3)Gal(b1-4)GlcNAc(b1-2)Man(a1-6)]Man(b1-4)GlcNAc(b1-4)GlcNAc
Summary of the method: as §1

[4] = molecular target: Gal6P(b1-4)GlcNAc
Summary of the method: as §1

[5] = molecular target: GalNAc(b1-3)Gal(a1-4)Gal(b1-4)GlcNAc(b1-3)Gal(b1-4)Glc
Summary of the method: as §1

[6] = molecular target: GalNAc(b1-3)Gal(a1-6)Gal(b1-4)Glc
Summary of the method: as §1

[7] = molecular target: GalNAc(b1-3)GalNAc
Summary of the method: as §1

[8] = molecular target: GalNAc3S(b1-4)[Fuc(a1-3)]GlcNAc
Summary of the method: as §1

[9] = molecular target: Glc(b1-6)Glc
Summary of the method: as §1

[10] = molecular target: GlcNAc(a1-4)Gal(b1-3)GlcNAc
Summary of the method: as §1

[11] = molecular target: GlcNAc(a1-4)Gal(b1-4)GlcNAc(b1-3)Gal(b1-4)[Fuc(a1-3)]GlcNAc(b1-3)Gal(b1-4)[Fuc(a1-3)]GlcNAc
Summary of the method: as §1

[12] = molecular target: GlcNAc(b1-3)Gal(b1-4)GlcNAc(b1-3)Gal(b1-4)GlcNAc(b1-2)Man(a1-3)[GlcNAc(b1-3)Gal(b1-4)GlcNAc(b1-3)Gal(b1-4)GlcNAc(b1-2)Man(a1-6)]Man(b1-4)GlcNAc(b1-4)GlcNAc
Summary of the method: as §1

[13] = molecular target: GlcNAc(b1-3)Gal(b1-4)GlcNAc(b1-3)Gal(b1-4)GlcNAc(b1-3)Gal(b1-4)GlcNAc(b1-2)[GlcNAc(b1-3)Gal(b1-4)GlcNAc(b1-3)Gal(b1-4)GlcNAc(b1-3)Gal(b1-4)GlcNAc(b1-6)]Man(a1-6)[GlcNAc(b1-3)Gal(b1-4)GlcNAc(b1-3)Gal(b1-4)GlcNAc(b1-3)Gal(b1-4)GlcNAc(b1-2)Man(a1-3)]Man(b1-4)GlcNAc(b1-4)[Fuc(a1-6)]GlcNAc
Summary of the method: as §1

[14] = molecular target: GlcNAc(b1-3)Gal(b1-4)GlcNAc(b1-6)[Gal(b1-3)]GalNAc
Summary of the method: as §1

[15] = molecular target: GlcNAc(b1-4)GlcNAc(b1-4)GlcNAc(b1-4)GlcNAc(b1-4)GlcNAc
Summary of the method: as §1

[16] = molecular target: Kdn(a2-3)Gal(b1-3)GlcNAc
Summary of the method: as §1

[17] = molecular target: Man(a1-2)Man(a1-2)Man(a1-3)Man
Summary of the method: as §1

[18] = molecular target: Man(a1-2)Man(a1-3)[Man(a1-6)]Man(a1-6)[Man(a1-2)Man(a1-3)]Man(b1-4)GlcNAc(b1-4)GlcNAc
Summary of the method: as §1

[19] = molecular target: Man(a1-2)Man(a1-6)[Man(a1-3)]Man(a1-6)[Man(a1-2)Man(a1-2)Man(a1-3)]Man(b1-4)GlcNAc(b1-4)GlcNAc
Summary of the method: as §1

[20] = molecular target: Neu5Ac(a2-3)Gal(b1-3)GlcNAc(b1-2)Man
Summary of the method: as §1

[21] = molecular target: Neu5Ac(a2-3)Gal(b1-3)GlcNAc(b1-6)GalNAc
Summary of the method: as §1

[22] = molecular target: Neu5Ac(a2-3)Gal(b1-4)GlcNAc(b1-3)Gal(b1-4)GlcNAc(b1-3)Gal(b1-4)GlcNAc(b1-2)Man(a1-3)[Neu5Ac(a2-3)Gal(b1-4)GlcNAc(b1-3)Gal(b1-4)GlcNAc(b1-3)Gal(b1-4)GlcNAc(b1-2)Man(a1-6)]GalNAc
Summary of the method: as §1

[23] = molecular target: Neu5Ac(a2-3)Gal(b1-4)GlcNAc6S
Summary of the method: as §1

[24] = molecular target: Neu5Ac(a2-3)Gal(b1-4)[Fuc(a1-3)]GlcNAc(b1-3)GalNAc
Summary of the method: as §1

[25] = molecular target: Neu5Ac(a2-8)Neu5Ac
Summary of the method: as §1

[26] = molecular target: Neu5Ac(a2-8)Neu5Gc(a2-3)Gal(b1-4)GlcNAc
Summary of the method: as §1

[27] = molecular target: Neu5Gc(a2-6)GalNAc
Summary of the method: as §1

B1: PX14375C-bth-509-28-509 (Bacteroides thetaiotaomicron) (protein)
chain: RSPQGQFTEDDNPNALVNGKIYNVYTMMRSFDITAGTPAIAIHYLRSEDSEKGSIPSDGSDVAEMYDDFLYTPTNGLLGSYWGKNYAIIYQCNDILDAIAEKETAGQTETEDIINKGEASFFRAYCYFNLVRAFGEVPLVTYKINDASEANIPKTTADKIYEQIDTDLKTAEESLPETWSTEYTGRLTWGAARSLHARTYMMRSDWDNMYKASTDVINKGLYNLKTPYNEIFTDDGENSGGSIFELQCTATAALPQSDVIGSQFCEVQGVRGAGQWDLGWGWHMATQLMADAYETGDPRKNATLLYFRKTDDEPITPENTNEPYGESPISPAMGAYFNKKAYTDPALRKEYTNKGFWVNIRLIRYSDVVLMAAEAANEKNIPGEAVDYLEMVRARARGTNTNILPKITTNDQGELREAIRHERRVELGLEPDRFYDLVRWGIASEVLHAAGKVNYQDKNALLPLPQSEIDKSKGVLVQNPDY
- glycan array binding signal (z-score) [1]: 0.774
- glycan array binding signal (z-score) [2]: 0.053
- glycan array binding signal (z-score) [3]: 3.46
- glycan array binding signal (z-score) [4]: -0.343
- glycan array binding signal (z-score) [5]: 0.244
- glycan array binding signal (z-score) [6]: -0.426
- glycan array binding signal (z-score) [7]: 1.2
- glycan array binding signal (z-score) [8]: -0.31
- glycan array binding signal (z-score) [9]: -0.146
- glycan array binding signal (z-score) [10]: -0.442
- glycan array binding signal (z-score) [11]: -0.057
- glycan array binding signal (z-score) [12]: 3.19
- glycan array binding signal (z-score) [13]: -0.11
- glycan array binding signal (z-score) [14]: -0.076
- glycan array binding signal (z-score) [15]: 0.127
- glycan array binding signal (z-score) [16]: 0.209
- glycan array binding signal (z-score) [17]: -0.321
- glycan array binding signal (z-score) [18]: -0.274
- glycan array binding signal (z-score) [19]: -0.383
- glycan array binding signal (z-score) [20]: -0.329
- glycan array binding signal (z-score) [21]: 3.9
- glycan array binding signal (z-score) [22]: 5.44
- glycan array binding signal (z-score) [23]: -0.321
- glycan array binding signal (z-score) [24]: -0.014
- glycan array binding signal (z-score) [25]: 4.99
- glycan array binding signal (z-score) [26]: 5.56
- glycan array binding signal (z-score) [27]: -0.21
